Laboratory results reported in PubChem BioAssay AID1745849 (National Center for Advancing Translational Sciences (NCATS), 2022).
In all, about 2,100 compounds went through this assay and about 320 (15%) were called active. About 52% were inconclusive and are not listed. Calls follow the shape of the dose curve; as a rule, active = well fitted cell-killing curve with a large enough effect; inconclusive = small, poorly fitted or top-dose-only effect, or effect the other way; inactive = flat fitted curve, though single readings scatter. This is one part of the list.
% is scaled to controls: 0 for no effect and ±100 for the full control effect; potency is read from the fitted curve at half-maximal effect.

Assay: Viability Counterscreen for CMV-Luciferase Assay of Inhibitors of ATXN expression; also: nearly all actives have a fitted effect of over 55% in size
Details: HEK-293 CMV-luciferase cells viability, protease fluorescence, 24 h; series mostly up to 57.5 µM
Excerpt: PI: Daniel Scoles Ph.D. University of Utah School of Medicine, Salt Lake City, Utah MLPCN Grant: NS073009 Spinocerebellar ataxia type 2 (SCA2) is a multisystem neurodegenerative disease caused by a dominantly acting mutation leading to expansion of a polyQ domain in the ataxin-2 protein (ATXN2). SCA2 patients develop progressive ataxia and later lose function in other neuronal systems. Prominent parkinsonian signs develop in some patients. Like many neurodegenerative disorders, no symptomatic or disease-modifying treatments are known. The primary objective of the proposed research is to identify compounds inhibiting ATXN2 expression and to test them for efficacy in SCA2 mouse models. We have developed a cell-based assay paired with an in vivo mouse model using identical luciferase expression constructs. This approach takes advantage of an ATXN2-luciferase transgene, with the luciferase gene flanked by the upstream and downstream portions of the ATXN2 gene. Here we describe a 5-7 dose quantitative high thoroughput screen (qHTS) for compounds lowering ATXN2 expression. We screened the NIH Molecular Libraries Small Molecule Repository (MLSMR) and NCGC's mechanistically annotated (MIPE) and drug repurposing (NPC) collections of compounds for lowering expression of an ATXN2-luciferase reporter in HEK-293 cells. The assay is a multiplexed cell viability assay to ensure target reduction in the absence of cytotoxicity. Secondary qHTS assays included a CMV-luciferase reporter expressed in HEK-293 cells as well as a biochemical assay using recombinant luciferase to detect inhibitors of the reporter enzyme. Compounds that inhibit ATXN2 expression but is not cytotoxic were selected for confirmatory and secondary screens.
PROTOCOL TABLE (as described by Inglese J, Shamu CE and Guy RK. 2007) SEQUENCE No. (e.g., 1, 2, 3, etc.); […] (e.g., Cells, Incubation, Reagent, etc.); VALUE; DESCRIPTION. 1; Cells; 4 uL; white, solid bottom, 1536-well Greiner assay plate. 2; Incubation; 2 hr; 37 degree C in 5% humidified CO2. 3; Compounds; 23 nL; Kalypsis pintool (Wako USA) equipped with a 1536-well pin head. 4; Incubation; 24 hr; 37 degree C in 5% humidfified CO2. 5; Reagent; 1 uL; Gly-Phe-7-Amino-4-trifluoromethylcoumarin. 6; Incubation; 30 min; 37 degree C in 5% humidfified CO2. 7; Detection; Fluorescence; Viewlux plate reader (PerkinElmer). 8; Reagent; 3 uL; SteadyGlo luciferase solution (Promega). 9; Incubation; 5 min; room temperature. 10; Detection; Luminescence; ViewLux plate reader (PerkinElmer). NOTES (numbers refer to Sequence numbers above) 1. HEK-293 cells expressing CMV-luciferase reporter (designated as SC cells) were suspended in phenol-red free DMEM and dispensed in assay plates using a Multidrop Combi dispenser (Thermo Fisher Scientific). 2. Assay plates were incubated. Evaporation was prevented by covering assay plates with metal lids containing holes to allow gas diffusion. 3. Compounds were added in a dose response manner with the final concentrations of 57, 11.4, 2.28, 0.46, 0.091, 0.018, 0.0037 uM. Vehicle-only plates, with DMSO being pin-transferred to columns 5-48, were inserted uniformly at the beginning and the end of each library to monitor and record any shifts in assay performance. 5. 125 uM Gly-Phe-7-Amino-4-trifluoromethylcoumarin (MP Biomedicals) working concentration was used at a final concentration of 25 uM. 7. To assess cell viability; the assay plates were read using the ViewLux high-throughput CCD imager (PerkinElmer), wherein single end-point fluorescence measurement was acquired (excitation 405/10; emission 540/25 nm). 8. Detection reagent SteadyGlo Luciferase (Promega) was added to the assay plate. 10. Luminescence is then measured on the ViewLux imager equipped with a clear emission filter using a 2 sec exposure. […]
With COC12C(COC(N)=O)C3=C(C(=O)C(C)=C(N)C3=O)N1CC1C2N1C (stereo not drawn) the Potency was 12.6 µM (active).
With C1=NCCc2c1[nH]c1ccccc21 the activity change, negative = cytotoxicity was 1.29% [at 11.4 µM] (inactive).
In the case of O=c1[nH]c2ccccc2n1C1CCN(C(CCc2ccccc2)c2nnnn2C2CCCC2)CC1 (stereo not drawn), the Potency is reported as 11.2 µM (active).
In the case of COC(=O)c1nc(-c2ccc3c(n2)C(=O)C(N)=C(OC)C3=O)c(N)c(-c2ccc(OC)c(OC)c2O)c1C, the Potency is reported as 20 µM (active).
With CCCCCOc1ccc(C)cc1CN(CCCl)CCCl the Potency was 22.4 µM (active).
With CCC(C)N1C(=O)/C(=C\c2cnc(N(C)C)nc2)C(=O)NC1=S (stereo not drawn) the Potency was “inactive”.
For C[C@H]1CCC[C@@H](O)CCC/C=C/c2cc(O)cc(O)c2C(=O)O1, the Potency was 1.58 µM (active).
In the case of COc1ccc(CC2C(=O)NC(C)C(=O)N(C)C3C(=O)N(C)C(Cc4ccc(O)c(c4)Oc4ccc(cc4)C3O)C(=O)NC(C)C(=O)NC(C)C(=O)N2C)cc1 (stereo not drawn), the Potency is reported as 0.355 µM (active).
With CSCCC(c1nnnn1-c1c(C)cccc1C)N1CCC2(CC1)C(=O)NCN2c1ccccc1 (stereo not drawn) the Potency was 28.2 µM (active).
For CC1OC(OC2C(O)CC(OC3C(O)CC(OC4CCC5(C)C(CCC6C5CCC5(C)C(C7=CC(=O)OC7)C(O)CC65O)C4)OC3C)OC2C)CC(O)C1O (stereo not drawn), the Potency was 0.251 µM (active).
In the case of O=C(NN=Cc1ccc(N(CCCl)CCCl)cc1)c1cc(=O)[nH]c(=O)[nH]1, the Potency is reported as “inactive”.
For Cc1cccc(C)c1-n1nnnc1C(c1cc2ccccc2o1)N1CCC(n2c(=O)[nH]c3ccccc32)CC1 (stereo not drawn), the Potency was 7.94 µM (active).
In the case of CCCCCCC(=O)N/N=C/c1c(O)n(CCCC)c(=S)[nH]c1=O, the Potency is reported as “inactive”.
In the case of CN1C(=O)NC(=O)/C(=C\C=C\c2ccccc2[N+](=O)[O-])C1=O, the Potency is reported as 7.94 µM (active).
With N[C@@H](Cc1ccc(N(CCCl)CCCl)cc1)C(=O)O the Potency was 12.6 µM (active).
In the case of CCC1(OC(=O)CN)C(=O)OCc2c1cc1n(c2=O)Cc2cc3ccccc3nc2-1 (stereo not drawn), the activity change, negative = cytotoxicity is reported as 14.6% [at 11.4 µM] (inactive).
For CN1C2CCC1/C(=C/c1ccccn1)C(=O)/C2=C\c1ccccn1, the Potency was 0.708 µM (active).
With CC(C)(C)n1nnnc1C(CCc1ccccc1)N1CCC(n2c(=O)[nH]c3ccccc32)CC1 (stereo not drawn) the Potency was 20 µM (active).
With Oc1c(Cl)cccc1Cc1cc(Cl)cc(Cl)c1O the Potency was 15.8 µM (active).
For c1ccc(CNc2c3c(nc4ccccc24)CCC3)cc1, the Potency was “inactive”.
In the case of CC(=O)OC1CC2(O)C3CCC4CC(O)CCC4(C)C3CCC2(C)C1C1=CC(=O)OC1 (stereo not drawn), the Potency is reported as 0.501 µM (active).
For CC(=NCCc1c[nH]c2ccccc12)c1c(O)n(Cc2ccccc2)c(=O)[nH]c1=O, the Potency was “inactive”.
For CCCCCCC(=O)N/N=C/c1c(O)n(CCc2ccccc2)c(=O)[nH]c1=O, the Potency was 8.91 µM (active).
